Assay results from PubChem BioAssay.

These compounds were tested on Rat fibroblasts (CREF) (assay: Peg3 promoter luciferase inhibitors, potency, dose response, cell-based, HeLa, CREF/GAPDH counter-screen panel (AID 624167)). Conditions: CREF/GAPDH counter-screens; run 1, dose range 1, at 100 µM (top of the series).

SMILES | inhibition [%]
CC(C)Cc1ccc(C(C)C(N)=NCCc2ccccc2)cc1 (stereo not given) | 100
CCCCCCN1C=C/C(=C\C=C(C#N)C#N)c2ccccc21 | 43.7
Cc1ccc(-n2c(N)c(C(=O)Nc3c(C)n(C)n(-c4ccccc4)c3=O)c3nc4ccccc4nc32)cc1 | 89.4
S=C(NN=C(c1ccccc1)c1ccccn1)N(Cc1ccccn1)Cc1ccccn1 | 97.9
CCCn1nc(C(=O)Nc2nc(-c3ccccn3)cs2)c2ccccc2c1=O | 7.59
Cc1cc(C)c(C)c(S(=O)(=O)N2CCN(C(=O)c3cc(=O)[nH]c4ccccc34)CC2)c1C | 34.6
Oc1[nH]c2ccc(Br)cc2c1N=NC(=S)N1CCOCC1 | 30.5
COc1cc(Nc2c3ccccc3nc3ccccc23)cc(OC)c1OC | 92.9
Cc1cc(/C=N/Nc2ncnc(N)c2[N+](=O)[O-])c(C)n1-c1ccccc1 | 91.1
COc1cccc(/C=N/NC(=O)c2ccc(-c3ccccc3)cc2)c1O | 69.8
O=C(NNC(=O)c1cccnc1SCc1cccc([N+](=O)[O-])c1)c1ccccn1 | 46.9
CN(C)c1ccc(/C=C/c2ccc3ccccc3n2)cc1 | 96.6
CCCS(=O)(=O)c1cnc(C2COc3ccccc3O2)nc1N (stereo not given) | 89.5
O=C(CN1C(=O)c2ccccc2S1(=O)=O)c1ccc2c(c1)OCCO2 | 95.2
CCn1nc(C)cc1-c1nnc(Sc2ncc([N+](=O)[O-])s2)n1C | 99.4
O=C(Nc1ccc(Cc2ccncc2)cc1)c1ccc([N+](=O)[O-])o1 | 100
Cc1oc(-c2ccc3c(c2)OCCO3)cc1C(=O)O | 84.4
CC(=O)c1sc2c(c1OC(=O)c1ccc(Cl)cc1Cl)c(=O)n(-c1ccccc1)c(=S)n2-c1ccccc1 | 14.9
COc1cc(CNCCCN2CCOCC2)cc(Br)c1OCc1ccc(Cl)cc1 | 100
CCCC(=O)NC(c1ccc(C)cc1)c1ccc2cccnc2c1O (stereo not given) | 3.2

SMILES | inhibition [%]
CC(=O)c1ccc(-c2cnc3c(NC=O)cc(-c4ccccc4Oc4ccccc4)cn23)cc1 | -25.1
CC(=O)N1CCCC(c2cc(C(=O)Nc3ccccc3)no2)C1 (stereo not given) | 93.1
Oc1c(I)cc(Cl)c2cccnc12 | 87
O=C(Nc1nc2cc3c(cc2s1)OCCO3)C1=COCCO1 | 95.3
CCCC(=O)NC(c1ccc(Cl)cc1)c1ccc2cccnc2c1O (stereo not given) | 12.3
Cc1c(C)c2ccc(OCC(=O)Nc3ccccn3)c(C)c2oc1=O | 98.5
O=C(CNC(=O)C(c1ccccc1)c1ccccc1)N/N=C/c1ccc(O)cc1O | 28.9
CN(C)c1ccc(/C=C/c2ccc3c4ccccc4ccc3[n+]2-c2ccccc2)cc1 | 101
O=C(Nc1ncc([N+](=O)[O-])s1)c1ccc2c(c1)OCO2 | 91.5
COC1CC(C)C(OC)c2cc(O)cc(c2O)NC(=O)C(C)=CC=CC(C)C(OC(N)=O)C(C)=CC(C)C1OC (stereo not given) | 97.1
Cc1cc(NC(c2cccnc2)c2ccc3cccnc3c2O)no1 (stereo not given) | 59.7
Cc1ccc(-c2nc(-c3ccccn3)no2)cc1Cl | 99.3
c1ccc(-c2nc(-c3ccccn3)no2)cc1 | 98
O=C(COc1ccc2c(c1)CCC2)Nc1ccccn1 | 97.5
Cc1cc(C2=NNC(=NC3CC3)SC2)c(C)n1-c1ccccc1F | 96.9
Brc1ccc(N/N=C(/N=Nc2nn[nH]n2)c2ccccc2)cc1 | 75.7
CCOc1ccc2nc(NC(=O)c3ccccn3)sc2c1 | 87.1
COc1cccc2nc3c(C(=O)NCCN(C)C)cccc3cc12 | 98
CN(C)c1ccc(/C=C(\C#N)c2ccccn2)cc1 | 98.2
CCCOc1ccc2cc(-c3ccccn3)c(=O)oc2c1 | 96.1

These compounds were tested on Rat fibroblasts (CREF) in the same assay as above. Conditions: CREF/GAPDH counter-screens; run 2, dose range 1, at 100 µM (top of the series).

SMILES | inhibition [%]
CC(C)Cc1ccc(C(C)C(N)=NCCc2ccccc2)cc1 (stereo not given) | 99.2
CCCCCCN1C=C/C(=C\C=C(C#N)C#N)c2ccccc21 | 89.7
Cc1ccc(-n2c(N)c(C(=O)Nc3c(C)n(C)n(-c4ccccc4)c3=O)c3nc4ccccc4nc32)cc1 | 83.7
S=C(NN=C(c1ccccc1)c1ccccn1)N(Cc1ccccn1)Cc1ccccn1 | 98
CCCn1nc(C(=O)Nc2nc(-c3ccccn3)cs2)c2ccccc2c1=O | 23.2
Cc1cc(C)c(C)c(S(=O)(=O)N2CCN(C(=O)c3cc(=O)[nH]c4ccccc34)CC2)c1C | 90.5
Oc1[nH]c2ccc(Br)cc2c1N=NC(=S)N1CCOCC1 | 99.1
COc1cc(Nc2c3ccccc3nc3ccccc23)cc(OC)c1OC | 72.1
Cc1cc(/C=N/Nc2ncnc(N)c2[N+](=O)[O-])c(C)n1-c1ccccc1 | 93.5
COc1cccc(/C=N/NC(=O)c2ccc(-c3ccccc3)cc2)c1O | 67.6
O=C(NNC(=O)c1cccnc1SCc1cccc([N+](=O)[O-])c1)c1ccccn1 | 42.9
CN(C)c1ccc(/C=C/c2ccc3ccccc3n2)cc1 | 95.8
CCCS(=O)(=O)c1cnc(C2COc3ccccc3O2)nc1N (stereo not given) | 87.6
O=C(CN1C(=O)c2ccccc2S1(=O)=O)c1ccc2c(c1)OCCO2 | 96
CCn1nc(C)cc1-c1nnc(Sc2ncc([N+](=O)[O-])s2)n1C | 98.8
O=C(Nc1ccc(Cc2ccncc2)cc1)c1ccc([N+](=O)[O-])o1 | 99.5
Cc1oc(-c2ccc3c(c2)OCCO3)cc1C(=O)O | 81.3
CC(=O)c1sc2c(c1OC(=O)c1ccc(Cl)cc1Cl)c(=O)n(-c1ccccc1)c(=S)n2-c1ccccc1 | 61.6
COc1cc(CNCCCN2CCOCC2)cc(Br)c1OCc1ccc(Cl)cc1 | 99.1
CCCC(=O)NC(c1ccc(C)cc1)c1ccc2cccnc2c1O (stereo not given) | 23.3

SMILES | inhibition [%]
CC(=O)c1ccc(-c2cnc3c(NC=O)cc(-c4ccccc4Oc4ccccc4)cn23)cc1 | 94.9
CC(=O)N1CCCC(c2cc(C(=O)Nc3ccccc3)no2)C1 (stereo not given) | 92
Oc1c(I)cc(Cl)c2cccnc12 | 85.5
O=C(Nc1nc2cc3c(cc2s1)OCCO3)C1=COCCO1 | 97
CCCC(=O)NC(c1ccc(Cl)cc1)c1ccc2cccnc2c1O (stereo not given) | 28.1
Cc1c(C)c2ccc(OCC(=O)Nc3ccccn3)c(C)c2oc1=O | 97.8
O=C(CNC(=O)C(c1ccccc1)c1ccccc1)N/N=C/c1ccc(O)cc1O | 35.6
CN(C)c1ccc(/C=C/c2ccc3c4ccccc4ccc3[n+]2-c2ccccc2)cc1 | 100
O=C(Nc1ncc([N+](=O)[O-])s1)c1ccc2c(c1)OCO2 | 91.7
COC1CC(C)C(OC)c2cc(O)cc(c2O)NC(=O)C(C)=CC=CC(C)C(OC(N)=O)C(C)=CC(C)C1OC (stereo not given) | 98.6
Cc1cc(NC(c2cccnc2)c2ccc3cccnc3c2O)no1 (stereo not given) | 94.9
Cc1ccc(-c2nc(-c3ccccn3)no2)cc1Cl | 99.4
c1ccc(-c2nc(-c3ccccn3)no2)cc1 | 98.3
O=C(COc1ccc2c(c1)CCC2)Nc1ccccn1 | 94.5
Cc1cc(C2=NNC(=NC3CC3)SC2)c(C)n1-c1ccccc1F | 97.5
Brc1ccc(N/N=C(/N=Nc2nn[nH]n2)c2ccccc2)cc1 | 70
CCOc1ccc2nc(NC(=O)c3ccccn3)sc2c1 | 83.4
COc1cccc2nc3c(C(=O)NCCN(C)C)cccc3cc12 | 95.2
CN(C)c1ccc(/C=C(\C#N)c2ccccn2)cc1 | 99
CCCOc1ccc2cc(-c3ccccn3)c(=O)oc2c1 | 95.4
